Measured values: ChEMBL document CHEMBL3988442, “University of Dundee, Small-Polar-MMV Screening Library” (2021)
For some assays here: Potency and affinity values are given separately.

Columns and labels:
Set-up in all cases: scale not given: direction of the effect not stated beside the values
[1] = target: Protein translocase subunit SecA (Escherichia coli (strain K12)) (UniProt P10408); assay: Assay to Identify E. coli SecA ATPase Inhibitors; type: functional; settings: 30 µM
[2] = target: T1, Ubiquitin-activating enzyme e1, putative (Leishmania donovani (strain BPK282A1)) (UniProt E9BSI1); assay: Leishmania donovani Ubiquitin Activating Enzyme (LdE1); type: functional; settings: 30 µM
T1 sequence (whole entry): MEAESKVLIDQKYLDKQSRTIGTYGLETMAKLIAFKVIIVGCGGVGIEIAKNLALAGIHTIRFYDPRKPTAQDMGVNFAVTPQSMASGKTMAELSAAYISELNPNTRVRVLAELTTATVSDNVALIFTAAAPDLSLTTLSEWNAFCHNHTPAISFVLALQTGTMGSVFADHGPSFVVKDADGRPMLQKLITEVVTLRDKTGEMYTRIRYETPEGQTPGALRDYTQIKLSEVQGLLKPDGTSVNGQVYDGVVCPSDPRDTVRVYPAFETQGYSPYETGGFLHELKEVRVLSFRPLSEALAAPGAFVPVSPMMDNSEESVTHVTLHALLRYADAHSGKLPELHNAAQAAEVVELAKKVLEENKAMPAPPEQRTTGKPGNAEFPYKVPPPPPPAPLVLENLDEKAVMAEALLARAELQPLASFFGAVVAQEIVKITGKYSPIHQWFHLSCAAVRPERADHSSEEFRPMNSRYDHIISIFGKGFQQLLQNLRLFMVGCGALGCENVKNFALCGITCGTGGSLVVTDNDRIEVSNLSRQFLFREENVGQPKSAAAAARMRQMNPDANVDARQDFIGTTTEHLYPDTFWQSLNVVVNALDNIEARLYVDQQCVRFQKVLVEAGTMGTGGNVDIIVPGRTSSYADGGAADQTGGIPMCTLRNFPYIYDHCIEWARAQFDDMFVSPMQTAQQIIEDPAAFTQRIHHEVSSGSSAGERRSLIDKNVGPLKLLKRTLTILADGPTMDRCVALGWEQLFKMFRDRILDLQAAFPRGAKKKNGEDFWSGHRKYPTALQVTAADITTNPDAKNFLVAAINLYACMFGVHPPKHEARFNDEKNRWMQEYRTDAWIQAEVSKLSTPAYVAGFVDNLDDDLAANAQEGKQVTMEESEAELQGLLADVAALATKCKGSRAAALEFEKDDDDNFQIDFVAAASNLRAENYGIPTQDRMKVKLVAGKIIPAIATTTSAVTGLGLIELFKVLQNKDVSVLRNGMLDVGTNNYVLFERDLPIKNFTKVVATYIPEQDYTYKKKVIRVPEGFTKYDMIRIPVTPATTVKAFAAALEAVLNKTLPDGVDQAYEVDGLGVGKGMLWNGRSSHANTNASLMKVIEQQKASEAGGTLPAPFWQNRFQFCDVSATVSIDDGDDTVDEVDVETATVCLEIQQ

[3] = target: AMP-activated protein kinase, AMPK (Homo sapiens) (UniProt P54646+O43741+P54619+Q9UGJ0+Q9Y478+Q13131+Q9UGI9); assay: AMP-dependent Kinase enzyme assay. An in vitro enzyme assay that detects ADP turnover that is directly proportional to AMPK activity. This uses naive AMPK that is activated during the assay with MK-8722; type: functional; settings: 30 µM
[4] = target: Sialic acid-binding Ig-like lectin 9 (Homo sapiens) (UniProt Q9Y336); assay: Hs-Siglec9 ALPHAscreen SOP 20170721; settings: 10 µM
Trypanosoma cruzi = assay: Trypanosoma cruzi phosphomannomutase and mannose-1-phosphate guanylyltransferase assay; type: functional; settings: 10 µM
[5] = target: T2, Arginase-2, mitochondrial (Homo sapiens) (UniProt P78540); assay: in vitro enzyme assay to detect the production of urea directly proportional to the activity of Arginase II; type: functional; settings: 33.3 µM; also: in the data most compounds retested in dose-response had high values
T2 sequence (whole entry): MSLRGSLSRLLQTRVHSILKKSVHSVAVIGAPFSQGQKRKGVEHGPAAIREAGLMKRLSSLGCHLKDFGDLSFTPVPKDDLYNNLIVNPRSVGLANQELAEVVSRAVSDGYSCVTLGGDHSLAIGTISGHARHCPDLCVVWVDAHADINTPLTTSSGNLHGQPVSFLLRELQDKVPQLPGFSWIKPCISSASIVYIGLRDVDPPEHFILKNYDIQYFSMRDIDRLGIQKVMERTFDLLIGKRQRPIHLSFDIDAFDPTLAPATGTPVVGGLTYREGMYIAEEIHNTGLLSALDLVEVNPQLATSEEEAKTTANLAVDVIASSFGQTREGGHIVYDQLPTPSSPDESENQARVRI

[6] = target: T3, Proteasome subunit beta (Trypanosoma cruzi) (UniProt O96673); assay: Trypanosoma cruzi proteasome chymotrypsin-like activity (TcProtChymo) assay.; also: in the data most compounds retested in dose-response had high values; type: functional; settings: 9.37 µM
T3 sequence (whole entry): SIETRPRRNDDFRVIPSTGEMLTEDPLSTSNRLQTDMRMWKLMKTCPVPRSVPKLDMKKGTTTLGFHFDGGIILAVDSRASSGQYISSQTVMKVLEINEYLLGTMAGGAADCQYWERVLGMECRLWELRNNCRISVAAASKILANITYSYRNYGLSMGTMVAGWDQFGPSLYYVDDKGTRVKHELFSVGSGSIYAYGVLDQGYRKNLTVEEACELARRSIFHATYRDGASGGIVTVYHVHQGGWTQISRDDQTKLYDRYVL

Homo sapiens = species on record: Homo sapiens; assay: To identify inhibition of the IFN signalling (Jak-Stat) pathway via expression of an eGFP reporter gene under the control of an IFN-stimulated response element (ISRE) containing MxA promoter.; type: functional; settings: 30 µM
[7] = target: T4, Tyrosyl-tRNA synthetase, putative (Trypanosoma cruzi (strain CL Brener)) (UniProt Q4DSP6); assay: Trypanosoma cruzi tyrosyl tRNA synthetase (TcYRS) _High Tyrosine SOP; type: functional; settings: 30 µM; also: in the data most compounds retested in dose-response had high values
T4 sequence (whole entry): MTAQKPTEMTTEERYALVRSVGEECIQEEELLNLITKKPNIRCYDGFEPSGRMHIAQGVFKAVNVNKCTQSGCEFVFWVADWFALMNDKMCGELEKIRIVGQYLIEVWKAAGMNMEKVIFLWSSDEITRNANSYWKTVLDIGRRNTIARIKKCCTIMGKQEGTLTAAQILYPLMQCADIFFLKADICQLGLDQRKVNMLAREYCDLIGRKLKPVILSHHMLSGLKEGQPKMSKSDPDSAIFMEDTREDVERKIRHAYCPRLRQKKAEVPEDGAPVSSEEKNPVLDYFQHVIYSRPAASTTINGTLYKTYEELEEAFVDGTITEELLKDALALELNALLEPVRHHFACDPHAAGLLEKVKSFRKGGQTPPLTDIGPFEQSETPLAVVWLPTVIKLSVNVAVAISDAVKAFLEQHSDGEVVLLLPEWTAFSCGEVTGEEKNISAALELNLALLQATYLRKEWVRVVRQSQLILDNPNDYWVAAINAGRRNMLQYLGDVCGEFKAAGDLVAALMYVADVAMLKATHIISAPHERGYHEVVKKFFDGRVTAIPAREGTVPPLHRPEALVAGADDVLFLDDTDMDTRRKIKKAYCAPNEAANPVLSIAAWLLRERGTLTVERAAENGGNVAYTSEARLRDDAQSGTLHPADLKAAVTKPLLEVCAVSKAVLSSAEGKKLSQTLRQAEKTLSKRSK

[8] = target: T4, Tyrosyl-tRNA synthetase, putative (Trypanosoma cruzi (strain CL Brener)); assay: Trypanosoma cruzi tyrosyl tRNA synthetase (TcYRS) SOP; type: functional; settings: 30 µM
[9] = target: Chromo domain-containing protein 1 (Saccharomyces cerevisiae (strain ATCC 204508 / S288c) (Baker's yeast)) (UniProt P32657); assay: ScCHD-1 Enzyme Inhibition Assay; type: functional; settings: 30 µM; also: in the data most compounds retested in dose-response had high values
Chromo domain-containing protein 1 (Saccharomyces cerevisiae (strain ATCC 204508 / S288c) (Baker's yeast)), sequence (P32657 whole entry, the tested form may be a part): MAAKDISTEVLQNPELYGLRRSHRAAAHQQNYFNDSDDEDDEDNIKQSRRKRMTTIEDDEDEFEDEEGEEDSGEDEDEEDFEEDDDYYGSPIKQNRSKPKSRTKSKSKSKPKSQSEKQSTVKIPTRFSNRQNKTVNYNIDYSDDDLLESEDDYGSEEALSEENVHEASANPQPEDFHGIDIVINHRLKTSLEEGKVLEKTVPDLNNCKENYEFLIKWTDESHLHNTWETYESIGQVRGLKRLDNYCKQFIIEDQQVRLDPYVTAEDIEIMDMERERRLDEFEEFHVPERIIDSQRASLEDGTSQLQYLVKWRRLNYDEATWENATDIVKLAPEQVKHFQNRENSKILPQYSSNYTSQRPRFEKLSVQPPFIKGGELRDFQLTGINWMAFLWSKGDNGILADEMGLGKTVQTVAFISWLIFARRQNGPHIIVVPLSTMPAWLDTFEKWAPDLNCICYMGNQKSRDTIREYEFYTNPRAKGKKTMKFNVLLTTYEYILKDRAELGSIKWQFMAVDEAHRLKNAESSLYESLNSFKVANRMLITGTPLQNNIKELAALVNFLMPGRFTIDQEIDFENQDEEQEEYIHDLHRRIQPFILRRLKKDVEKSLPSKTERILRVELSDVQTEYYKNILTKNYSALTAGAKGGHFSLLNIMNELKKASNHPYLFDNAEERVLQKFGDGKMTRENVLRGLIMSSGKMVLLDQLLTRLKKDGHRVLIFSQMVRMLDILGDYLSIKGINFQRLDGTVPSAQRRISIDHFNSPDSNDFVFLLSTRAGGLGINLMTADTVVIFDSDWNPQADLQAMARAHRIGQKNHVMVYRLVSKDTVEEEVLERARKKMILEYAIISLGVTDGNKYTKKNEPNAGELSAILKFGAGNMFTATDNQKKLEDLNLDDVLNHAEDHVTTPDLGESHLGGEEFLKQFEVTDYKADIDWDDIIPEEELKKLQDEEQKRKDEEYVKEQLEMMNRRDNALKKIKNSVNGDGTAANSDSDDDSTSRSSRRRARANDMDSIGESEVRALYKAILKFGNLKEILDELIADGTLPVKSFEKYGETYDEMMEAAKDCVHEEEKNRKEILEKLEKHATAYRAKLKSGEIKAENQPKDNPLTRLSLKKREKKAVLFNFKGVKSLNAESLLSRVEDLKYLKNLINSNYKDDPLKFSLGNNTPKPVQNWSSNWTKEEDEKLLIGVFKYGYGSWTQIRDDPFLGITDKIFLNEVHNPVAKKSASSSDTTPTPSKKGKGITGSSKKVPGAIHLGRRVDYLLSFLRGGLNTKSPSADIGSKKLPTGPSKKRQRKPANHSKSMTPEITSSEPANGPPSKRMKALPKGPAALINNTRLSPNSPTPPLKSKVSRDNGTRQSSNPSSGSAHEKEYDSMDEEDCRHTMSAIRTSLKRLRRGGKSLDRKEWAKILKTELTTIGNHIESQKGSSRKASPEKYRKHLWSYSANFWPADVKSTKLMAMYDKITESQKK

Sialic acid-binding Ig-like lectin 9 (Homo sapiens), sequence (Q9Y336 whole entry): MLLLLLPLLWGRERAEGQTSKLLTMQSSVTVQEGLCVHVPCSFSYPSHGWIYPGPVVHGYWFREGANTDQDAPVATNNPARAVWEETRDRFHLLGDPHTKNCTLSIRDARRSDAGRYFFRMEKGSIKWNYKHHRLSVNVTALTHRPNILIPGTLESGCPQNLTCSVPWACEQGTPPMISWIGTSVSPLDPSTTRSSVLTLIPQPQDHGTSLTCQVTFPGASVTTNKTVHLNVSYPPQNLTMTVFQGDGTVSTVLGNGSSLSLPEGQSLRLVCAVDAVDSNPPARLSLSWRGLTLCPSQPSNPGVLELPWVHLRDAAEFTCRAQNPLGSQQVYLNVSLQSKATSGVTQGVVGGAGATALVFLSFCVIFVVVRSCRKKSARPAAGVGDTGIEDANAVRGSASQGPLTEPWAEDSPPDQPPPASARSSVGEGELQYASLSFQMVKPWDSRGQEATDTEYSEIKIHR
Protein translocase subunit SecA (Escherichia coli (strain K12)), sequence (P10408 whole entry): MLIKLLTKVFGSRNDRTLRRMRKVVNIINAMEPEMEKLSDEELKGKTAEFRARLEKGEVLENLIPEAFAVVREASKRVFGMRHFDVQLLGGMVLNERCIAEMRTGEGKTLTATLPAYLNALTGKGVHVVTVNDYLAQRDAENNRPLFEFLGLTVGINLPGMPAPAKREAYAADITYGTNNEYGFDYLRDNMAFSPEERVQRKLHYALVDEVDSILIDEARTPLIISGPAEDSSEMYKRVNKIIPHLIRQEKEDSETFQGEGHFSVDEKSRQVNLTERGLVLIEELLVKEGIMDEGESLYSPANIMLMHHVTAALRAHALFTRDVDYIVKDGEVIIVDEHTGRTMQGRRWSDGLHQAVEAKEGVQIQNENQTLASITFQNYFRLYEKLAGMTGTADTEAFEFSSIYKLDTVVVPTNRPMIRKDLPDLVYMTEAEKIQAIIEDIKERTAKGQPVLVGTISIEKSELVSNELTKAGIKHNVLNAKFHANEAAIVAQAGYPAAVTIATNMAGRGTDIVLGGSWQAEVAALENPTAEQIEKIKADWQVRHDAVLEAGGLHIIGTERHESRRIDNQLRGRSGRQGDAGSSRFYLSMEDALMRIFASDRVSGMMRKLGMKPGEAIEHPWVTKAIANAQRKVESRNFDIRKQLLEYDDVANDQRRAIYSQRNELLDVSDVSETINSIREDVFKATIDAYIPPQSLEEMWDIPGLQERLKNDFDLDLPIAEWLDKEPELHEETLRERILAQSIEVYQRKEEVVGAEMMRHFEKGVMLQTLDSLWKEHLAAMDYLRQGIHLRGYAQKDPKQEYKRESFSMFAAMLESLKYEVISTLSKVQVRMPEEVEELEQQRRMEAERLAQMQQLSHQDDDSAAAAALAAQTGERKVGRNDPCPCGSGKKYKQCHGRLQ

SMILES	Percent Effect [1] [%]	Percent Effect [2] [%]	Percent Effect [3] [%]	Percent Effect [4] [%]	Percent Effect (Trypanosoma cruzi) [%]	Percent Effect [5] [%]	Percent Effect [6] [%]	Percent Effect (Homo sapiens) [%]	Percent Effect [7] [%]	Percent Effect [8] [%]	Percent Effect [9] [%]
Cc1ccc(C(=O)NCC2(O)CCOCC2)cc1Br	-4.53	5.41	0.131	12.8	-0.772	-2.38	7.07	19	4.76	7.32	-2.67
CCn1cc(CN2CCCN(C(=O)CCCn3cncn3)CC2)cn1	-2.76	0	7.06	6.78	5.43	1.42	5.91	17.2	4.85	14.6	-6.03
CN(CC(=O)N1CCCC1c1cnn(C)c1)c1ccc(Cl)cn1 (configuration not stated)	-8.15	7.89	-2.82	-3.87	-7.56	2.52	7.19	6.79	2.46	6.17	0.471
Cn1cccc1C(=O)N1CC[C@H]2C[C@@H](c3ccncn3)O[C@@H]2C1	-5.79	13.5	3.37	-2.88	-0.684	6.69	14.6	2.31	4.32	5.13	-0.0971
CN1CC(=O)N(c2cccc(F)c2)CC12CCN(S(C)(=O)=O)C2 (configuration not stated)	-4.45	10.8	2.57	0.944	-1.07	3.5	18.8	-6.25	4.32	10.3	-1.22
CCOCC1CN(C(=O)c2ccncc2)Cc2nn(C)cc21 (configuration not stated)	2.34	16	-4.74	2.25	0.193	-51.1	9.23	-2.51	6.25	22.5	-3.97
Cc1cc(N(C)Cc2noc(C)n2)n2nc(C)c(C)c2n1	-2.12	9.72	-8.49	-4.19	-1.07	3.97	15.6	9.15	4.21	10.3	-4.2
COCc1cnc2n1CCN(C(=O)C1=CCCCC1)C2C (configuration not stated)	2.94	17.3	-3.72	-2.8	-1.77	-16.7	15.5	33	3.17	12.8	-8.38
CC(C)COC(C)C(=O)NCc1cc(F)cc(F)c1 (configuration not stated)	-1.7	2.6	8.53	10.1	1.47	2.32	-0.728	21.9	2.86	2.35	-5.87
COCCN(C)C(=O)Nc1ccc2c(ccn2CCOC)c1	-6.84	28.9	-12.8	0.86	6.33	-1.18	-0.0959	1.75	4.25	13	-17.1
CC(C)NC(=O)N1CCC2(COCc3cnc(-c4cccnc4)nc32)C1 (configuration not stated)	-3.55	2.7	6.5	0.534	-6.94	4.78	12	6.17	1.08	5.13	2.74
Cc1nc(C)n(CC2CCCN(Cc3nnc(-c4ccco4)o3)C2)n1 (configuration not stated)	-3.02	0	11.3	-2.45	3.02	3.55	3.74	4.98	5.32	5.2	-1.67
N#Cc1ccc(OC2CCN(C(=O)c3ccc4c(c3)OCO4)CC2)nc1	-3.87	13.7	-6.59	16.4	6.07	-0.909	2.13	8.98	3.23	15	-2.59
CN(C)c1cc(C(=O)NCCc2nnc(-c3ccco3)[nH]2)ccn1	-2.63	2.63	0.765	-1.33	-2.63	-4.73	5.46	0.0854	4.25	10.4	-3.29
O=C(NCc1cccnc1-n1cccn1)C1CC(=O)N(CC2CC2)C1 (configuration not stated)	1.42	-2.6	12.9	-3.81	-3.43	7.37	2.99	18.6	-0.952	-2.35	-13.5
CCN1CCC(CNC(=O)C2(c3cccc(C)c3)CC2)C1 (configuration not stated)	-2.88	-1.27	6.26	2.04	-7.69	5.81	10.1	13.3	11.5	15.2	-11.4
CN(CCN1CCCCCC1)C(=O)c1cc(CN2CCC(O)CC2)on1	-4.14	2.74	-1.87	-2.01	2.74	0.909	13.3	-3.45	8.6	15	-2.4
CN(C)C(=O)C1CN(Cc2cscn2)CCN(S(C)(=O)=O)C1 (configuration not stated)	-11.5	17.6	-0.331	3.06	1.98	-1.16	6.55	2.48	7.53	19.5	-22.4
CC(=O)Nc1cccc(OCCNC(=O)N(C)Cc2ccco2)c1	-4.59	2.63	7.27	-2.99	1.46	-4.73	6.62	-1.59	4.25	0	-3.97
CCn1c(C(=O)N2CCN(CC(C)O)CC2)cc2ccccc21 (configuration not stated)	-8.12	7.79	-6.74	7.69	10.1	-1.78	6.42	-0.229	3.88	21.9	-10.6
O=C(c1cccnc1)N1CC[C@H](OCC2CC2)[C@@H]1Cc1cccnc1	-0.924	13.3	5.44	-0.245	-4.44	-43.2	2.73	-15.6	1.04	-10	-6.48
CCn1cnnc1C1CCN(C(=O)COc2ccccc2)CC1	-7.35	13	-3.46	-2.33	4.6	-0.21	5.74	7.87	4.76	11.8	-22.2
